Bioassay records (PubChem)
Hits are enriched below; roughly 2.8% of the tested compounds scored in any of these assays.
PTHR1 ag: PTHR1 (human) receptor agonism; actives 0.075% (n = 410,000); Potency, µM (highest dose often 115 µM), usual class: activators; Q03431; HEK293 GP2 PTHR1 cells, GloSensor cAMP luminescence, 1 h; note: nearly all actives have a fitted effect of over 55% in size
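HEK-293-derived GP2 cells expressing PTHR1 and a GloSensor cAMP reporter, 3,000/well, plated overnight, given luciferin plus IBMX (each 0.5 mM as added) for 1 h at 37 °C, then compound for 1 h at 37 °C. Luminescence was read after 15 min at room temperature.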
D3 antag: blocks the human D3 dopamine receptor; P35462; D3R cells, DiscoveRx beta-arrestin luminescence, antagonist mode; stronger effect = lower value; max response, negative = inhibition, %; actives 2.5% (n = 360,000); AID 652054; in the data active = max response below about -50%; inconclusive = no clear call, values can overlap the other calls
Target sequence (P35462 whole entry, looked up): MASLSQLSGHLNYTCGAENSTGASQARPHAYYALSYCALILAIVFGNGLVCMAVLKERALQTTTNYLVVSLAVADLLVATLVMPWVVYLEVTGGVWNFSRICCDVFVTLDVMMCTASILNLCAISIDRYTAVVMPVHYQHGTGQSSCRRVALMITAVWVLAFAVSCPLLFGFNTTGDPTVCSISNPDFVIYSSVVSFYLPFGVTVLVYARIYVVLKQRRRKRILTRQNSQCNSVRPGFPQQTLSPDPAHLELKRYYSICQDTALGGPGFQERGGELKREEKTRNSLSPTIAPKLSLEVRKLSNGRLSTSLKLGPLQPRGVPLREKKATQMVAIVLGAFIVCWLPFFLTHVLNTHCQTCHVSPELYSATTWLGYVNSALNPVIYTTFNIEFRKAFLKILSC
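Cells plated overnight at 1500 cells/well, then exposed to library compounds with dopamine controls for 90 minutes at 37 degrees C. DiscoveRx reagent added for 30–60 minutes at room temperature; luminescence read, quantitative HTS format.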
Integrin act MD: activates integrin-mediated alleviation for muscular dystrophy. alpha7betagal myoblasts, beta-gal FDG fluorescence, 48 h. Potency, µM (doses to about 38.3 µM), hits mostly activators. actives 0.064% (n = 350,000); note: nearly all actives have a fitted effect of over 60% in size
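Alpha7betagal+/- myoblasts (passage 13) were plated 16-24 hr, then exposed to compounds (1:260 dilution of DMSO stock) for 48 hours at 37C. After MPER lysis, β-galactosidase reporter activity was read as FDG fluorescence (ex 480/em 540) after 30 minutes.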
CBFb RUNX1 block: inhibitors of human CBF-beta and RUNX1 interaction | Potency, µM (highest dose often 59.8 µM), hits mostly inhibitors | 230,000 tested, under 10 active | AlphaScreen CBFb-His/RUNX1-biotin binding, biochemical
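Interaction loss through any mechanism counts as activity. Pre-formed complex of His-CBF-beta and biotin-RUNX1 (30 nM apiece) is incubated with compound 15 min, then with 50 ng nickel and 50 ng streptavidin beads for 90 min before AlphaScreen detection.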
MBNL1 CUG block: inhibitors of human MBNL1 binding to CUG repeat RNA. Q9NR56. TR-FRET MBNL1-His/biotin-(CUG)12 binding, 665/545 ratio. Potency, µM (titrated, usually from 57.5 µM), hits mostly inhibitors. actives 0.036% (n = 280,000); active = well fitted inhibition curve with a large enough effect in the signal ratio, with a control signal flat, not every such curve was filed as active; inconclusive = small, poorly fitted or top-dose-only effect, or effect the other way, or a change in a side signal; inactive = no such curve, though single readings can be large or run the other way; the % refers to the signal ratio
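TR-FRET readout: Ex 340 nm, 665/545 nm emission ratio, normalized to buffer-only (basal) and MBNL1-(CUG)12 controls. Complex of MBNL1-His with Biotin-(CUG)12, compounds 92 nM–58 uM, incubated 60 min at room temperature.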
DRD3 agonist: agonists of human D3 dopamine receptor. P35462. D3R DiscoveRx beta-arrestin cells, luminescence, 90 min. max activation, %. actives 0.58% (n = 410,000). AID 652048; in the data active = max activation above about 30%
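Cells at 1500/well, incubated overnight, then treated with pinned compounds (dopamine as control) for 90 min at 37 degrees C. DiscoveRx reagent added for 30 - 60 minutes at room temperature; luminescence read.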
Each line names hits and unclear results; the compound was inactive in the other large screens; ! = not confirmed by another sample. Unless noted, calls come from the whole dose curve; as a rule, active = well fitted curve in the direction sought with a large enough effect; inconclusive = small, poorly fitted or top-dose-only effect, or another doubt; inactive = no such curve, though single readings can be large; an effect the other way counts as inactive or inconclusive.

Cc1cc(NC(=O)NC(=O)c2ccccc2)no1	none (no result: CBFb RUNX1 block)
O=C(CN1CCN(c2ccccn2)CC1)N1c2ccccc2Sc2ccc(C(F)(F)F)cc21	D3 antag -62.1
CCc1nc2ccc(C(=O)NCCOc3ccc(OC)cc3)cn2c1N(CCC(C)C)CCN(C)C	PTHR1 ag inconclusive, D3 antag -89 (no result: Integrin act MD, CBFb RUNX1 block, MBNL1 CUG block)
O=C(Cn1cnc2c(nc3n2CCCCC3)c1=O)Nc1ccc(F)c(Cl)c1	none (no result: D3 antag, Integrin act MD, CBFb RUNX1 block, MBNL1 CUG block)
COc1ccc(CN2CCN(Cc3ccc(C)cc3)CC2)c(OC)c1	D3 antag -50 (no result: CBFb RUNX1 block)
CCC1CCC(N2CCN(c3ccc(F)cc3)CC2)CC1 (stereo not drawn)	none (no result: CBFb RUNX1 block)
COc1ccc(C(=O)NCCCn2cccn2)cc1OC1CCN(C(C)=O)CC1	none (no result: CBFb RUNX1 block)
CCc1ccc(CNC(=O)c2ccc3nc(C4CCCCC4)oc3c2)nc1	none (no result: PTHR1 ag, D3 antag, Integrin act MD, CBFb RUNX1 block, DRD3 agonist)
Cc1cccc(C)c1Nc1nnc(SCC(=O)c2ccc3c(c2)NC(=O)CO3)s1	none
CC(C)(C)OC(=O)N1CCC(NC(=O)c2[nH]cnc2C(=O)Nc2cccc(Cl)c2)CC1	DRD3 agonist 66 (no result: CBFb RUNX1 block, MBNL1 CUG block)
CCCCNCCOc1ccccc1-c1ccccc1	D3 antag -98.8
Cc1ccccc1/C=C/C12NC(=O)CN1c1ccccc1C2(C)C (stereo not drawn)	DRD3 agonist 30.8
CN(C)C(=O)c1cccc(-c2cccc(-c3nc(C(=O)NCc4ccccc4)cc4c3[C@@H](CCO)N(S(=O)C(C)(C)C)C4)c2)c1 (stereo partly drawn)	none (no result: Integrin act MD, CBFb RUNX1 block, MBNL1 CUG block)
COc1ccc(CC(=O)Nc2cc(F)ccc2F)cc1S(=O)(=O)N1CCOCC1	none (no result: CBFb RUNX1 block, MBNL1 CUG block)
CC(C)[C@@H](OCc1ccccc1)[C@H](C)/C=N\OC[C@@H](O)COCc1ccco1	none (no result: PTHR1 ag, D3 antag, Integrin act MD, MBNL1 CUG block, DRD3 agonist)
CC(C)Nc1nc(NCCN2CCCC2)c2sc(-c3ccccc3)cc2n1	D3 antag -65 (no result: Integrin act MD, CBFb RUNX1 block, MBNL1 CUG block)
CCOc1ccc(CN2CCN(C(=O)c3ccco3)CC2)cc1	none (no result: CBFb RUNX1 block)
CCOC(=O)C1=C[C@@H](C2CCCCC2)N(S(=O)(=O)c2ccc([N+](=O)[O-])cc2)[C@H]1c1ccccc1	none (no result: Integrin act MD, CBFb RUNX1 block, MBNL1 CUG block)
Cc1noc2c1C(c1ccc(N(C)C)cc1)C1=C(CC(C)(C)CC1=O)N2 (stereo not drawn)	D3 antag -78.2
Cc1ccc(S(=O)(=O)Oc2ccc(C3C4=C(CCCC4=O)OC4=C3C(=O)CCC4)cc2)cc1	none
COc1ccc(/C=N/Nc2cc(C)nc(N3CCOCC3)n2)cc1	DRD3 agonist 32.0
Cc1ccc2c(=O)cc(C(=O)Nc3ccc(S(=O)(=O)N4CCCCCC4)cc3)oc2c1C	none (no result: D3 antag, Integrin act MD, CBFb RUNX1 block, MBNL1 CUG block)
COCc1cn(CC(=O)c2sc(NC(=O)C(C)(C)C)nc2C)nn1	none (no result: Integrin act MD, CBFb RUNX1 block, MBNL1 CUG block)
CCC1CCC(N2CCN(c3ccccc3F)CC2)CC1 (stereo not drawn)	D3 antag -77, Integrin act MD inconclusive (no result: CBFb RUNX1 block)
O=C(NCC(O)CO)c1c(I)c(C(=O)NCC(O)CO)c(I)c(N(CCO)C(=O)CO)c1I (stereo not drawn)	none (no result: PTHR1 ag, D3 antag, Integrin act MD, CBFb RUNX1 block, MBNL1 CUG block)
CN(C)c1ccc(C2C3=C(CCCC3=O)OC3=C2C(=O)CCC3)cc1	D3 antag -55.4, CBFb RUNX1 block inconclusive
O=C(NCCN1CCCC1)c1ccc(Br)cc1	D3 antag -77 (no result: CBFb RUNX1 block)
COCCCNC(=O)C[C@H]1C[C@H](C(=O)N2CCOCC2)[C@@]2(C)c3[nH]c4cc(-c5ccco5)ccc4c3CCN2C1=O	DRD3 agonist 35.0 (no result: CBFb RUNX1 block, MBNL1 CUG block)
Cn1c(-c2sc3ccccc3c2Cl)n[nH]c1=S	D3 antag -76
CN1CCN(c2ccc(CNS(=O)(=O)c3ccc(F)cc3Cl)cc2)CC1	none (no result: CBFb RUNX1 block)
O=C1C=C(NCc2ccccc2)c2ccccc2C1=O	D3 antag -71, MBNL1 CUG block inconclusive
O=C(CCCN1Cc2ccccc2C1)c1ccc(F)cc1	D3 antag -151
O=C(Nc1c(F)cccc1F)c1cnc(N2CCN(c3ccccn3)CC2)c2ccccc12	MBNL1 CUG block inconclusive
COc1cc(Cl)c(S(=O)(=O)N2CCCC2)cc1Cl	none
COc1ccc(CN2CCN(Cc3c[nH]c4ccccc34)CC2)cc1OC	D3 antag -52 (no result: CBFb RUNX1 block, MBNL1 CUG block)
COc1ccc(C(=O)C2CCCN(C/C=C/c3ccccc3OC)C2)c(OC)c1 (stereo not drawn)	D3 antag -72
Cc1cc([N+](=O)[O-])nn1CC(=O)NCc1nc2ccccc2[nH]1	none
COc1ccc(Nc2nc(N3CCCC3)nc(N3CCCC3)n2)c(OC)c1	DRD3 agonist 146.3
